Columns and labels:
Conditions in all cases: concentration: 1 μM, replicates: in singlicate; n = 1
MYO3B = test system: MYO3B
NDR1 = test system: T1, NDR1
T1 construct: gene STK38

NDR2 = test system: NDR2
NEK10 = test system: NEK10
NEK11 = test system: NEK11
NEK1 = test system: NEK1
NEK2 = test system: NEK2
NEK3 = test system: NEK3
NEK4 = test system: NEK4
NEK5 = test system: NEK5
NEK6 = test system: NEK6
NEK7 = test system: NEK7
NEK9 = test system: NEK9
NIK = test system: T2, NIK
T2 construct: gene MAP3K14

NIM1 = test system: T3, NIM1
T3 construct: gene MGC42105

NLK = test system: NLK
OSR1 = test system: T4, OSR1
T4 construct: gene OXSR1

PAK1 = test system: PAK1
PAK2 = test system: PAK2
PAK3 = test system: PAK3
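Also: KINOMEscan kinase panel screen.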

| Structure (SMILES) | %Inh (MYO3B) | %Inh (NDR1) | %Inh (NDR2) | %Inh (NEK10) | %Inh (NEK11) | %Inh (NEK1) | %Inh (NEK2) | %Inh (NEK3) | %Inh (NEK4) | %Inh (NEK5) | %Inh (NEK6) | %Inh (NEK7) | %Inh (NEK9) | %Inh (NIK) | %Inh (NIM1) | %Inh (NLK) | %Inh (OSR1) | %Inh (PAK1) | %Inh (PAK2) | %Inh (PAK3) |
| --- | --- | --- | --- | --- | --- | --- | --- | --- | --- | --- | --- | --- | --- | --- | --- | --- | --- | --- | --- | --- |
| COCCNC(=O)c1ccc(-c2cc(C(=O)NC3CC3)cc(F)c2C)cc1 [GW868318] | 24% | 33% | 21% | 3% | 27% | 0% | 0% | 26% | 14% | 8% | 22% | 0% | 0% | 48% | 59% | 11% | 30% | 20% | 49% | 27% |
| CN(C(=O)c1ccc(-c2cc(-c3c[nH]nc3-c3ccccn3)ccn2)cc1)C1CCOCC1 [GW810083] | 0% | 3% | 0% | 0% | 9% | 0% | 0% | 16% | 0% | 7% | 6% | 6% | 18% | 29% | 20% | 0% | 0% | 0% | 0% | 0% |
| Cc1cccc(-c2nc(-c3ccc(S(C)(=O)=O)cc3)sc2-c2ccncc2)c1 | 0% | 0% | 14% | 0% | 0% | 8% | 0% | 61% | 0% | 3% | 14% | 0% | 16% | 0% | 0% | 64% | 0% | 14% | 0% | 9% |
| Cc1ccc(C(=O)NCC(N)=O)cc1-n1c(C)cc(OCc2ccc(F)cc2F)c(Br)c1=O | 15% | 24% | 13% | 0% | 0% | 0% | 10% | 29% | 0% | 0% | 4% | 12% | 4% | 0% | 0% | 14% | 0% | 16% | 14% | 37% |
| Cc1ccc(NC(=O)c2ccnc(N3CCN(C)CC3)c2)cc1-c1ccc(C(=O)NCC2CC2)cc1 [GW775604] | 22% | 27% | 0% | 0% | 0% | 20% | 0% | 20% | 0% | 0% | 0% | 0% | 0% | 4% | 0% | 0% | 0% | 9% | 37% | 0% |
